Assay results from publication PMC7862700, “An all-to-all approach to the identification of sequence-specific readers for epigenetic DNA modifications on cytosine”.

Tests used:
Experiment in all cases: DAPPL (digital affinity profiling via proximity ligation, sequencing); 10 mM Tris-HCl pH 7.5, 50 mM NaCl, 1 mM DTT, 4% glycerol, room temperature, 30 min; GST-TFs on glutathione beads, 16-mer random dsDNA library, 0.1% formaldehyde crosslink after washing; high values mean tight binding
FLI1 = molecular target: T1, FLI1 (Homo sapiens, UniProt Q01543 1-452); details: protein: recombinant; tags: N-terminal GST; dsDNA, one strand shown
T1 sequence: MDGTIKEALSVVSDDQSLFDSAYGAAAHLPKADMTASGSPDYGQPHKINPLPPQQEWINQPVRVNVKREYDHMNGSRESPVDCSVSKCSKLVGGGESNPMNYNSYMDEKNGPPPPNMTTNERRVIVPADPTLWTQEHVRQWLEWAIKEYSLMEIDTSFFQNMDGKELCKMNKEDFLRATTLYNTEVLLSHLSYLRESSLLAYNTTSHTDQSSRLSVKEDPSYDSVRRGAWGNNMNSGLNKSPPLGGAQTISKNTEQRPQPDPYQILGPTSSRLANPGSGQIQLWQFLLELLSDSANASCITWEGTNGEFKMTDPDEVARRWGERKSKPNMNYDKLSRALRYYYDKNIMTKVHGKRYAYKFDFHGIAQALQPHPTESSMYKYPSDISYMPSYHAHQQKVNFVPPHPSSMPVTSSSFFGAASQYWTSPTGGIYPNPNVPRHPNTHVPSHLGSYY
Summary of the method: (§1)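 A tag-only sample was pooled with DNA-barcoded human transcription factors that had been expressed in yeast as GST fusions and captured on glutathione beads. The pools were incubated for 30 min at room temperature with 200 nmole of a random double-stranded 16-mer DNA library in Tris/NaCl/DTT/glycerol buffer, then washed, crosslinked with 0.1% formaldehyde, proximity-ligated (BsaI/T4 ligase, 1 h, 37 °C), PCR-amplified and sequenced on an Illumina NextSeq500. Binding signal is each hexamer's read frequency for a factor divided by its frequency for the tag-only sample.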

ELK1 = molecular target: T2, ELK1 (Homo sapiens, UniProt P19419 1-428); details: protein: recombinant; tags: N-terminal GST; dsDNA, one strand shown
T2 sequence: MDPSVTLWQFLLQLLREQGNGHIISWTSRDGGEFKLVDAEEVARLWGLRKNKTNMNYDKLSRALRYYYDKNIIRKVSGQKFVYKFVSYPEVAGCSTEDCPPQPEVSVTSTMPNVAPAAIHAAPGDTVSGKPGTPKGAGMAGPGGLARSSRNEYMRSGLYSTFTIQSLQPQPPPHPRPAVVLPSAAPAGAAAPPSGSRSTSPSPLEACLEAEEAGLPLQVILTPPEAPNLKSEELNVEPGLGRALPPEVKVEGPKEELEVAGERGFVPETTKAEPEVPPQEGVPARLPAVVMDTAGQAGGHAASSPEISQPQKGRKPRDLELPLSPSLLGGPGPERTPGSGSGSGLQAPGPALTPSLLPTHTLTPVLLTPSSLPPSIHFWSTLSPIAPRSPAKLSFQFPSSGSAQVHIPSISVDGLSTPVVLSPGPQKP
Summary of the method: as §1

GABPA = molecular target: T3, GABPA (Homo sapiens, UniProt Q06546 1-454); details: protein: recombinant; tags: N-terminal GST; dsDNA, one strand shown
T3 sequence: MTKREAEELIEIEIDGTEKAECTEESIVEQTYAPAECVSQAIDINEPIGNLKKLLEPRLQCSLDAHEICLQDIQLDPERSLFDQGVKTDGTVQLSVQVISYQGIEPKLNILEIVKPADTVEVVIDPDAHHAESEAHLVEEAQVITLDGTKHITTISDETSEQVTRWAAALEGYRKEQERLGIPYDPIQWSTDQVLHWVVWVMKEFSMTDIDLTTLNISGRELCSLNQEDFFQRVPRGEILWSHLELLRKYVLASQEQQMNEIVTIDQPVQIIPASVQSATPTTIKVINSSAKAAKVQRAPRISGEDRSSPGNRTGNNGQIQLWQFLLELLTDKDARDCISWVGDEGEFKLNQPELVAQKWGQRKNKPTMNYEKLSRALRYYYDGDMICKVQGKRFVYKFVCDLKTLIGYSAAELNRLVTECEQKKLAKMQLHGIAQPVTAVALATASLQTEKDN
Summary of the method: as §1

ERG = molecular target: T4, ERG (Homo sapiens, UniProt P11308 1-479); details: protein: recombinant; tags: N-terminal GST; dsDNA, one strand shown
T4 sequence: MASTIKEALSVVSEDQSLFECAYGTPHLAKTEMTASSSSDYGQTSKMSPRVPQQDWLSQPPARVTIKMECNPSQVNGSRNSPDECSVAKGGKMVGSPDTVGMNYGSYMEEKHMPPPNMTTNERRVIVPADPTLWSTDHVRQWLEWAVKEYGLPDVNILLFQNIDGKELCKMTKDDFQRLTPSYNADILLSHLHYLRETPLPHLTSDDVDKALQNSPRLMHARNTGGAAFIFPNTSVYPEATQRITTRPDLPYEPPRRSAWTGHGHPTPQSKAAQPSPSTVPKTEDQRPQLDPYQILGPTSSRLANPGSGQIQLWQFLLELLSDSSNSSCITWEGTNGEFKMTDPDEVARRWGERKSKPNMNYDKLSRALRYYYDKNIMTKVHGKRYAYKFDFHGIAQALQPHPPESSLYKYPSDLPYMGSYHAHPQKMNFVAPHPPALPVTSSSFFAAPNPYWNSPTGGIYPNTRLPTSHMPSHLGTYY
Summary of the method: as §1

ELF1 = ELF1 (Homo sapiens, UniProt P32519 1-619); details: protein: recombinant; tags: N-terminal GST; dsDNA, one strand shown
ELF1, sequence (P32519 whole entry): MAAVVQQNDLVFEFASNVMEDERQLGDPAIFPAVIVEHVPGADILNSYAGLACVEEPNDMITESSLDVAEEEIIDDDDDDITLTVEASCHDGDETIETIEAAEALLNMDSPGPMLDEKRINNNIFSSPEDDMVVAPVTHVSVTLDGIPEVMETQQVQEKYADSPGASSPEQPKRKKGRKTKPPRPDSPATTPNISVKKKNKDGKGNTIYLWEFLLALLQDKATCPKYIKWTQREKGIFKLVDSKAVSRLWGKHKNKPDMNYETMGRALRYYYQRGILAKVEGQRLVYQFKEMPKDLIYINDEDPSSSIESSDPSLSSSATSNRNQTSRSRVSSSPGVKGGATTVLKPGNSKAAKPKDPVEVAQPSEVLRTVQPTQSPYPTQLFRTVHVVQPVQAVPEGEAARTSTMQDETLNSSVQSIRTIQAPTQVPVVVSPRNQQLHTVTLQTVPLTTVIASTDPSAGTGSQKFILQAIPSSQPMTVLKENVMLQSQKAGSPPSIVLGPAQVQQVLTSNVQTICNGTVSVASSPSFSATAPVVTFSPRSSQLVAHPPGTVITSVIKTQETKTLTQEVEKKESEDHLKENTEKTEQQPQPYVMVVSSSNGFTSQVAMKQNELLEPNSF
Summary of the method: as §1

SPI1 = SPI1 (Homo sapiens, UniProt P17947 1-270); details: protein: recombinant; tags: N-terminal GST; dsDNA, one strand shown
Summary of the method: as §1

SPIB = SPIB (Homo sapiens, UniProt Q01892 1-262); details: protein: recombinant; tags: N-terminal GST; dsDNA, one strand shown
SPIB, sequence (Q01892 whole entry): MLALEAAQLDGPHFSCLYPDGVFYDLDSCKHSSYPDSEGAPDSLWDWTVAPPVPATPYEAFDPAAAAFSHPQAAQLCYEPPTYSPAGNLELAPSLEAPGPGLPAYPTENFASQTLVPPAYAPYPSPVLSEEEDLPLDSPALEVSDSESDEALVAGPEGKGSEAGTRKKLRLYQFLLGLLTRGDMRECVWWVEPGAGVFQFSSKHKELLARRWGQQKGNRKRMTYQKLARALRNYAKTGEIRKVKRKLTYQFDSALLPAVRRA
Summary of the method: as §1

ETV5 = ETV5 (Homo sapiens, UniProt P41161 1-510); details: protein: recombinant; tags: N-terminal GST; dsDNA, one strand shown
ETV5, sequence (P41161 whole entry): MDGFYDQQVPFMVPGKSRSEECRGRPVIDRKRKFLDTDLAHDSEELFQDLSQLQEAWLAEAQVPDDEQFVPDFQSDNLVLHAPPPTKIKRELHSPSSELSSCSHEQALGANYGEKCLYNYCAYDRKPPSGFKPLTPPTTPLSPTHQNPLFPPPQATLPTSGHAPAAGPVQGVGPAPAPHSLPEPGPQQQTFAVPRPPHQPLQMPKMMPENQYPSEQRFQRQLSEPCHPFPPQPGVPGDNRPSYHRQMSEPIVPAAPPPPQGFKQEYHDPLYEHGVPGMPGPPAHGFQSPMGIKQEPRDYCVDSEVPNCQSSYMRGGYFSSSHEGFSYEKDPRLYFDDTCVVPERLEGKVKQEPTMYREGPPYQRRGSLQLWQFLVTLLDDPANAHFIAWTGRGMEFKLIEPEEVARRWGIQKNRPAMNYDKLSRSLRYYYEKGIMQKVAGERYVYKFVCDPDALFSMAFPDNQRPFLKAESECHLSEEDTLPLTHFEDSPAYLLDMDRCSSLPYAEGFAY
Summary of the method: as §1

HSF1 = HSF1 (Homo sapiens, UniProt Q00613 1-529); details: protein: recombinant; tags: N-terminal GST; chain copies: 3; dsDNA, one strand shown
HSF1, sequence (Q00613 whole entry): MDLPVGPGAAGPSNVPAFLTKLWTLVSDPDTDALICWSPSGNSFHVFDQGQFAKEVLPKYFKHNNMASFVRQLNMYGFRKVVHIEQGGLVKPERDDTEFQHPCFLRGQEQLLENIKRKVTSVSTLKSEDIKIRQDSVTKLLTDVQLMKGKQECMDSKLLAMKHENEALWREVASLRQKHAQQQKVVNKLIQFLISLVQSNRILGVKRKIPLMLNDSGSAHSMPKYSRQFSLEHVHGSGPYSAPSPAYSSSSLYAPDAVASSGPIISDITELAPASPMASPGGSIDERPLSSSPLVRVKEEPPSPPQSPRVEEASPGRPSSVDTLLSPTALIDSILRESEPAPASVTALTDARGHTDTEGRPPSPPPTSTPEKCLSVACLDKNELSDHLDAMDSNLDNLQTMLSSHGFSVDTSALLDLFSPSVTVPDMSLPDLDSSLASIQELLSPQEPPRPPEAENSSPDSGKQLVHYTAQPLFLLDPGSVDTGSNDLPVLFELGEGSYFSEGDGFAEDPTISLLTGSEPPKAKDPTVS
Summary of the method: as §1

ELF4 = ELF4 (Homo sapiens, UniProt Q99607 1-663); details: protein: recombinant; tags: N-terminal GST; dsDNA, one strand shown
ELF4, sequence (Q99607 whole entry): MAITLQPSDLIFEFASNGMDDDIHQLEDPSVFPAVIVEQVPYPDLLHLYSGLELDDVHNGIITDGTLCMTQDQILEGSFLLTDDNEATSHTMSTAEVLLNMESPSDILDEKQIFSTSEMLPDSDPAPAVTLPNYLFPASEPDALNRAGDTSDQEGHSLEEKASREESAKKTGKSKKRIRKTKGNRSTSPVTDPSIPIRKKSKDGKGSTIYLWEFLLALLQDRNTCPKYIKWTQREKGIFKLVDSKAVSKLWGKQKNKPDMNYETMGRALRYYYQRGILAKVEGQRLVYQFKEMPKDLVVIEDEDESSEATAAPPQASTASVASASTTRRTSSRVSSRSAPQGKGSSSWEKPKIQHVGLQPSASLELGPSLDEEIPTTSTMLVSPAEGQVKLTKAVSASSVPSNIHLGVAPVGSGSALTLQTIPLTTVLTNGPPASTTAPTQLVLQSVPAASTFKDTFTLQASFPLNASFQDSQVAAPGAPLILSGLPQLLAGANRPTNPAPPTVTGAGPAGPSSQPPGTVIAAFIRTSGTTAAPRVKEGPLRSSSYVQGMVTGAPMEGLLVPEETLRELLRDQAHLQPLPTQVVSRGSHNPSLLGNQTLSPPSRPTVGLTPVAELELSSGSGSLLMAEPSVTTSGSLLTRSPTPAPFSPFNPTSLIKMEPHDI
Summary of the method: as §1

ELK4 = molecular target: T5, ELK4 (Homo sapiens, UniProt P28324-2 1-405); details: protein: recombinant; tags: N-terminal GST; dsDNA, one strand shown
T5 sequence: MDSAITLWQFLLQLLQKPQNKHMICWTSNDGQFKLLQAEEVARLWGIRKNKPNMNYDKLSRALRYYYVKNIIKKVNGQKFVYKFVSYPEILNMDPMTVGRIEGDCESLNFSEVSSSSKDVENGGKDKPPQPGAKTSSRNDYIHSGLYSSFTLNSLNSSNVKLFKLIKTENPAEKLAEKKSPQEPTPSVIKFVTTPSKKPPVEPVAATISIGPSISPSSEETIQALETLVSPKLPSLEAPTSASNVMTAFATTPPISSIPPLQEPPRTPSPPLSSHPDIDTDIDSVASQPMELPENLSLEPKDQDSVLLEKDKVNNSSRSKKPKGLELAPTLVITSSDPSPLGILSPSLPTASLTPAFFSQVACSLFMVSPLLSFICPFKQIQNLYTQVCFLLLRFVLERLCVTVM
Summary of the method: as §1

ETV2 = molecular target: T6, ETV2 (Homo sapiens, UniProt O00321 1-342); details: protein: recombinant; tags: N-terminal GST; dsDNA, one strand shown
T6 sequence: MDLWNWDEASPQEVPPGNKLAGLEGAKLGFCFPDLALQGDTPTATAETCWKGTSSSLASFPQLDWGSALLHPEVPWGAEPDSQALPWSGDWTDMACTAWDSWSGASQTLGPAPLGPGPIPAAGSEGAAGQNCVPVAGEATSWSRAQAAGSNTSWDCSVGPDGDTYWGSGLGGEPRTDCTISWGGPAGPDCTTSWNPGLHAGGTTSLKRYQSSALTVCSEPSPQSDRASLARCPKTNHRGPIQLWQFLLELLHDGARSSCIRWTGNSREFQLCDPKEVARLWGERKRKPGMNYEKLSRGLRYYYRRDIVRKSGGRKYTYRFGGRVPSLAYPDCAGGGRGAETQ
Summary of the method: as §1

ELF3 = molecular target: T7, ELF3 (Homo sapiens, UniProt P78545 1-371); details: protein: recombinant; tags: N-terminal GST; dsDNA, one strand shown
T7 sequence: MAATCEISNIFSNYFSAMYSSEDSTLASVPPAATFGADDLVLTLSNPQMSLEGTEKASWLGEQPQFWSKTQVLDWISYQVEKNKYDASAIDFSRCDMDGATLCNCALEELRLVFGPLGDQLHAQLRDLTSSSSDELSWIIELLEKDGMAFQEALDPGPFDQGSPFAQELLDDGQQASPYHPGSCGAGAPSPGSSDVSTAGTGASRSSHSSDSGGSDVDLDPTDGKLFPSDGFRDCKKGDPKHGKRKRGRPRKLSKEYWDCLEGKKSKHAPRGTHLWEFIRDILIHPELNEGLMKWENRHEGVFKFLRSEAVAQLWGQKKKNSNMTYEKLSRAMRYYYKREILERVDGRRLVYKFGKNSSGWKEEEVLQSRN
Summary of the method: as §1

CRX = CRX (Homo sapiens, UniProt O43186 1-299); details: protein: recombinant; tags: N-terminal GST; dsDNA, one strand shown
CRX, sequence (O43186 whole entry): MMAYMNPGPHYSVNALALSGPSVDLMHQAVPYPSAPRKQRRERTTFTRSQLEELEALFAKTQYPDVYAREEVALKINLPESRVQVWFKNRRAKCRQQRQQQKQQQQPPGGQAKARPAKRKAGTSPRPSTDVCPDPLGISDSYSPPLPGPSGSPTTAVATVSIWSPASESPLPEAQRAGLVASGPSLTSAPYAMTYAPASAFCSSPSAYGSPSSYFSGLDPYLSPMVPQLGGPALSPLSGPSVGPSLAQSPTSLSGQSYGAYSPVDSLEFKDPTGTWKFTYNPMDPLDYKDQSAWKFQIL
Summary of the method: as §1

ETV1 = ETV1 (Homo sapiens, UniProt P50549 1-477); details: protein: recombinant; tags: N-terminal GST; dsDNA, one strand shown
ETV1, sequence (P50549 whole entry): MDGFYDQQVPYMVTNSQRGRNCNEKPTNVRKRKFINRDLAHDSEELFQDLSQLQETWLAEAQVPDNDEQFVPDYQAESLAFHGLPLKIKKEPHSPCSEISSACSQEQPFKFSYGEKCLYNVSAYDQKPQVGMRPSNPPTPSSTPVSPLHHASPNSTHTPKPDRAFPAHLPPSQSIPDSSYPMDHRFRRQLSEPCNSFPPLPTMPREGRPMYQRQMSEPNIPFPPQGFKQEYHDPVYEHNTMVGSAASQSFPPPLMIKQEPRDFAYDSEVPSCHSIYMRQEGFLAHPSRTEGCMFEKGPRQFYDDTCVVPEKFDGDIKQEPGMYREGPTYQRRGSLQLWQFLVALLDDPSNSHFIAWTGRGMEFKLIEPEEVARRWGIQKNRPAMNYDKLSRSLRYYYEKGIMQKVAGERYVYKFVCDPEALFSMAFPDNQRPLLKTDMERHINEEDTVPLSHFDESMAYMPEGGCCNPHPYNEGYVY
Summary of the method: as §1

EHF = molecular target: T8, EHF (Homo sapiens, UniProt Q9NZC4 1-300); details: protein: recombinant; tags: N-terminal GST; dsDNA, one strand shown
T8 sequence: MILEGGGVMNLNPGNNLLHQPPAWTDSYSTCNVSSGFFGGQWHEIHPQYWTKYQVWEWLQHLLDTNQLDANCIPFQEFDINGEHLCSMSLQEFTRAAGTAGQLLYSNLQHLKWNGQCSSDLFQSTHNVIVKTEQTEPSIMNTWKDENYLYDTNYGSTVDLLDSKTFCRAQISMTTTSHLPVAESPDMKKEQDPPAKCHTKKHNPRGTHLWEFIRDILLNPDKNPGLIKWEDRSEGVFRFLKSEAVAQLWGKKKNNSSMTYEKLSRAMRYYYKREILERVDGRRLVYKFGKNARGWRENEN
Summary of the method: as §1

ELK3 = molecular target: T9, ELK3 (Homo sapiens, UniProt P41970 1-407); details: protein: recombinant; tags: N-terminal GST; dsDNA, one strand shown
T9 sequence: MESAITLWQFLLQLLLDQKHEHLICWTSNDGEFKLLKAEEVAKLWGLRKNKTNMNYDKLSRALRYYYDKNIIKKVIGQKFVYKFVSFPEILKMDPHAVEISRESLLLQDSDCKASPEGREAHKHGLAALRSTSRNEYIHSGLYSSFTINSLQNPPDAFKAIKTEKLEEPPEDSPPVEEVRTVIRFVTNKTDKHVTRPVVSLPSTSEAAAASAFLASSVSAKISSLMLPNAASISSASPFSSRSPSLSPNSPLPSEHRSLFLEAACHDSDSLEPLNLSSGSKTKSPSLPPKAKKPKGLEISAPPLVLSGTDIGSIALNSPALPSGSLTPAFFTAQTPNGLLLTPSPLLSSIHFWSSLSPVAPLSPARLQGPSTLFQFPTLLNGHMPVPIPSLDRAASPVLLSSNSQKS
Summary of the method: as §1

FEV = molecular target: T10, FEV (Homo sapiens, UniProt Q99581 1-238); details: protein: recombinant; tags: N-terminal GST; dsDNA, one strand shown
T10 sequence: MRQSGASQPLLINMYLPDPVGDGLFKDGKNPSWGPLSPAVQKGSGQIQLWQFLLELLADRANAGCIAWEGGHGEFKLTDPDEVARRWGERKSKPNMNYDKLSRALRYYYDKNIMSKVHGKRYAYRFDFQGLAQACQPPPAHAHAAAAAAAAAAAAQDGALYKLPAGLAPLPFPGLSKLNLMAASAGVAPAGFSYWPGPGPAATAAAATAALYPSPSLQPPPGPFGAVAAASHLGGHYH
Summary of the method: as §1

| Sequence | binding signal (FLI1) | binding signal (ELK1) | binding signal (GABPA) | binding signal (ERG) | binding signal (ELF1) | binding signal (SPI1) | binding signal (SPIB) | binding signal (ETV5) | binding signal (HSF1) | binding signal (ELF4) | binding signal (ELK4) | binding signal (ETV2) | binding signal (ELF3) | binding signal (CRX) | binding signal (ETV1) | binding signal (EHF) | binding signal (ELK3) | binding signal (FEV) |
| --- | --- | --- | --- | --- | --- | --- | --- | --- | --- | --- | --- | --- | --- | --- | --- | --- | --- | --- |
| AGGTAT | 1.06 fold enrichment (6-mer frequency, TF over GST control) | 1.06 fold enrichment (6-mer frequency, TF over GST control) | 1.07 fold enrichment (6-mer frequency, TF over GST control) | 1.04 fold enrichment (6-mer frequency, TF over GST control) | 1.04 fold enrichment (6-mer frequency, TF over GST control) | 1.04 fold enrichment (6-mer frequency, TF over GST control) | 1 fold enrichment (6-mer frequency, TF over GST control) | 1.02 fold enrichment (6-mer frequency, TF over GST control) | 1.07 fold enrichment (6-mer frequency, TF over GST control) | 1.02 fold enrichment (6-mer frequency, TF over GST control) | 1.03 fold enrichment (6-mer frequency, TF over GST control) | 1.03 fold enrichment (6-mer frequency, TF over GST control) | 1.12 fold enrichment (6-mer frequency, TF over GST control) | 1.05 fold enrichment (6-mer frequency, TF over GST control) | 1.02 fold enrichment (6-mer frequency, TF over GST control) |  |  |  |
| GTTTTA | 1.17 fold enrichment (6-mer frequency, TF over GST control) | 1.05 fold enrichment (6-mer frequency, TF over GST control) | 1.14 fold enrichment (6-mer frequency, TF over GST control) | 1.07 fold enrichment (6-mer frequency, TF over GST control) | 1.07 fold enrichment (6-mer frequency, TF over GST control) | 1.12 fold enrichment (6-mer frequency, TF over GST control) | 1.16 fold enrichment (6-mer frequency, TF over GST control) | 1.07 fold enrichment (6-mer frequency, TF over GST control) | 1.17 fold enrichment (6-mer frequency, TF over GST control) | 1.15 fold enrichment (6-mer frequency, TF over GST control) | 1.07 fold enrichment (6-mer frequency, TF over GST control) | 1.1 fold enrichment (6-mer frequency, TF over GST control) | 1.06 fold enrichment (6-mer frequency, TF over GST control) | 1.41 fold enrichment (6-mer frequency, TF over GST control) | 1.13 fold enrichment (6-mer frequency, TF over GST control) | 1.11 fold enrichment (6-mer frequency, TF over GST control) | 1.08 fold enrichment (6-mer frequency, TF over GST control) | 1.08 fold enrichment (6-mer frequency, TF over GST control) |
